SMARCA2 act = increases SMARCA2 function in MMTV reporter cells; MG213 cells, MMTV-luciferase reporter, dexamethasone, overnight; activation, % at 9.1 µM; hit rate 1% among 370,000; in the data active = activation above about 7.8%;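 note: 0% = vehicle wells and 100% = reference activator wells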
FAS-TE inh = inhibitors of human fatty acid synthase thioesterase domain | recombinant FAS-TE, OMFH fluorogenic substrate, fluorescence endpoint | P49327 | inhibition, % at 15 µM | hit rate 0.67% among 360,000;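 active = compounds whose normalised, plate-corrected inhibition of enzyme fluorescence in the single-dose primary screen is 50% or more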;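 note: 0% = DMSO with enzyme and 100% = substrate without enzyme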
proKLK7 act = activators of human kallikrein-7 zymogen; purified proKLK7, EDANS-DABCYL substrate fluorescence; 100% is mature enzyme control, 0% vehicle; activation, % at 7 µM; hit rate 0.9% among 370,000; AID 652039;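 active = activation above the mean of all tested compounds plus 3 SD, computed per campaign excluding outliers beyond control limits, cut at about 13% in these data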
Target sequence (P49862 whole entry, looked up): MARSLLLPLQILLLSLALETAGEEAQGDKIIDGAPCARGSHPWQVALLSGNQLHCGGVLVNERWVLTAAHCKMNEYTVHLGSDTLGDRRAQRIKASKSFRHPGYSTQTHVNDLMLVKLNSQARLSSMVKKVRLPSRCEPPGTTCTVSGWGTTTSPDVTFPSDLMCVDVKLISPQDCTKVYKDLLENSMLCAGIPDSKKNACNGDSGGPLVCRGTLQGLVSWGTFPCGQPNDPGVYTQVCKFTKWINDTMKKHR
FXN GAA850 act = increases GAA850 frataxin promoter reporter activity; HEK293 lucGAA850 FXN promoter luciferase reporter, 24 h; percent of 10 µM SAHA response; activation, % at 6 µM; hit rate 0.56% among 360,000; AID 540364;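 active = activation above the average of all compounds screened plus 3 SD, cutoff fixed separately per campaign, cut at about 7.5% in these data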;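 note: 0% = DMSO wells and 100% = 10 µM SAHA wells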
SMARCA2 act conf = SMARCA2 activation, confirmation screen; shares compounds with SMARCA2 act; MG213 cells, MMTV-luciferase with dexamethasone, luminescence, overnight; MG213 cells expressing E1A, Rb sequestered; DMSO wells 0%, reference activator 100%; activation, % at 9.1 µM; hit rate 30% among 3,500; AID 652260;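 active = activation above its plate's cutoff, the mean activation of tested wells plus 3 SD, cut at about 7.9% in these data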
GAL4-VP16 Luc = counter-screen for SMARCA2 activators: GAL4-VP16 luciferase reporter activation; shares compounds with SMARCA2 act; HEK293 GAL4-VP16 pG5luc reporter, luciferase luminescence; scaled: DMSO wells 0%, SAHA wells 100%; activation, % at 9.1 µM; hit rate 41% among 3,500;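 active = activation above the solvent-only control well mean plus 3 SD, averaged across control plates, cut at about 5.2% in these data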
An asterisk follows results filed as active; . = no result shown. Sampled rows, rich in hits. Any-hit rate of the full collection: about 2.9%.

SMILES	SMARCA2 act	FAS-TE inh	proKLK7 act	FXN GAA850 act	SMARCA2 act conf	GAL4-VP16 Luc
CN(C(=O)c1cc(-c2ccccc2)on1)C1CCCCC1	9.1*	3.4	1.0	6.8	11.1*	9.3*
N#Cc1c(N)n(-c2ccccc2N)c2nc3ccccc3nc12	0.6	-3.7	0.2	1.7	.	.
Nc1ncnc2c1ncn2[C@@H]1O[C@H](CNCc2ccccc2)[C@@H](O)[C@H]1O	.	-6.8	.	1.6	.	.
CS(=O)(=O)Nc1ccccc1C(=O)OCC(=O)NCc1cccs1	0.5	-3.1	5.2	-1.4	.	.
Cn1cccc1/C=N/N1CCN(Cc2ccc(Cl)cc2)CC1	-1.4	6.6	1.0	-1.4	.	.
CN(C)/C(=N\S(=O)(=O)c1ccccc1)c1ccc(Cl)cc1	0.2	-3.6	-0.4	2.1	.	.
Nc1c(C(=O)Nc2ccc(F)cc2)sc(=S)n1-c1ccccc1F	8.4*	5.0	0.4	2.4	0.9	3.4
NC(=O)c1nc(-c2ccccc2)c(-c2ccccc2)[nH]c1=O	-2.8	-4.8	0.3	-1.4	.	.
O=C(Nc1ccccn1)c1ccc2c(c1)OCCO2	10.9*	-3.8	-0.4	1.4	5.8	6.0*
Cc1nc(NC(=O)c2cccc(-c3cc4ccccc4oc3=O)c2)ccc1Br	4.8	9.7	0.0	-1.1	.	.
O=c1[nH]c(-c2ccccc2)nc(-c2ccccc2)c1Cl	-3.1	-5.3	-0.1	-0.7	.	.
c1ccc(Nc2nc3ccccc3o2)cc1	13.1*	0.6	-0.3	7.0	6.4	8.4*
Cn1ncc([N+](=O)[O-])c1C(=O)Nc1ccc(-c2nc3ccccc3[nH]2)cc1	9.6*	-4.8	0.1	0.4	12.0*	1.8
CCC(C)c1ccc(NC(=O)c2cccnc2)cc1 (centres undefined)	9.8*	0.8	-0.3	7.1	8.2*	12.4*
CCc1ccc2[nH]c(=O)c(CN(CCCO)C(=O)NCc3ccccc3)cc2c1	-2.3	-4.6	0.6	2.1	.	.
COc1cccc2cc(C(=O)Nc3ccccc3C)/c(=N/O)oc12	4.5	-12.3	0.2	6.3	.	.
COc1ccc2sc3ccccc3c(=O)c2c1	2.3	6.9	-6.7	4.0	.	.
Cc1sc(-c2ccncc2)nc1OC(=O)c1ccc(Cl)cc1	-1.3	8.7	8.0	-2.8	.	.
CCOC(=O)N1CCC(N2C(=O)c3ccccc3C2Nc2ccc3c(c2)OCCO3)CC1 (centres undefined)	-2.8	1.1	0.8	-7.6	.	.
COC(=O)c1ccc(NC(=S)NC2c3ccccc3CC2O)cc1 (centres undefined)	8.3*	1.3	-0.8	2.9	3.6	0.0
CC(C)(C)C(=O)Nc1nnc(SCC(=O)Nc2ccc3c(c2)OCO3)s1	13.4*	-11.1	-0.1	-0.1	-5.3	2.4
CCN(CC)CCN1C(=O)C(=O)/C(=C(/O)c2cnn(-c3ccccc3)c2C)C1c1ccc(C)o1 (centres undefined)	12.2*	-7.7	-0.3	0.7	6.2	3.0
CN(C)CCCNC(=O)c1ccccn1	8.4*	-3.2	-0.5	-0.1	-4.2	-0.2
Cc1cc(=O)n(C(C)c2ccccc2)n1C(C)c1ccccc1 (centres undefined)	-2.4	-7.2	0.8	-0.2	.	.
CN(C)CCNC(=O)c1cccc(-c2cnc3c(NC=O)cc(-c4cc(F)c(F)c(F)c4)cn23)c1	-1.2	16.0	-0.5	-0.5	.	.
SMILES	SMARCA2 act	FAS-TE inh	proKLK7 act	FXN GAA850 act	SMARCA2 act conf	GAL4-VP16 Luc
O=[N+]([O-])c1cccc(-c2cn3ccccc3n2)c1	11.7*	9.3	0.2	5.5	10.8*	4.5
CCOC(=O)CNc1c(-c2ccc(O)cc2)nc2ccc(Cl)cn12	2.2	-2.7	-5.2	2.4	.	.
CNC(=O)C1Cc2c(-c3ccc(Cl)cc3)ccnc2O1 (centres undefined)	3.6	-5.6	-0.6	2.2	.	.
COC(=O)C1=C(C)N(Cc2ccccc2C(F)(F)F)C(=NCc2ccccc2)NC1c1ccc(C(F)(F)F)cc1 (centres undefined)	0.3	.	-0.5	.	.	.
Cc1cc(=O)oc2cc(OC(C)C)ccc12	0.8	-7.2	2.2	-1.1	.	.
Nc1c(C(=O)C2CC2)sc2nc3c(cc12)CCC3	8.5*	-1.9	1.5	4.3	13.1*	9.7*
CSc1nc(NCC(C)O)c2c3c(sc2n1)CN(C)CC3 (centres undefined)	0.9	-2.5	-0.7	0.8	.	.
O=C(Nc1ccc(F)cc1)C(CCc1ccccc1)N1CCN(C(=O)c2ccco2)CC1 (centres undefined)	8.7*	.	0.1	.	1.3	-1.2
Nc1ccc2oc(-c3ccc4nc[nH]c4c3)nc2c1	-2.3	-9.9	3.3	-2.4	.	.
COc1cc(CCC(=O)OCC(=O)Nc2ccc(F)c(F)c2F)cc(OC)c1OC	-0.3	4.3	0.1	0.5	.	.
O=C1NC(Cc2ccccc2)c2nc3ccccc3c(=O)n2-c2ccc(Cl)cc21 (centres undefined)	-1.1	.	0.8	.	.	.
CC(=O)N/C(N)=N/c1nc(=O)c2ccccc2s1	8.2*	-6.5	0.0	2.5	13.1*	8.9*
CCOc1ccc(/C(O)=C2/C(=O)C(=O)N(CCOCCO)C2c2ccccc2)cc1 (centres undefined)	2.8	-4.6	0.2	3.4	.	.
CC(C)C(=O)Nc1cccc(-c2csc(-c3ccccc3)n2)c1	-0.4	16.4	-0.5	4.1	.	.
CS(=O)(=O)c1ccc(C(=O)OCC(=O)NCc2cccs2)cc1[N+](=O)[O-]	11.9*	12.7	0.2	8.8*	-14.2	2.4
COc1cccc(-c2nc(CS(=O)CC(=O)NCc3ccccc3)c(C)o2)c1 (centres undefined)	-0.9	-1.8	0.1	0.7	.	.
Cc1ccc(S(=O)(=O)c2nc(-c3ccc(F)cc3)oc2N2CCOCC2)cc1	11.5*	5.0	-0.2	0.5	-1.9	-1.0
COc1ccc(-n2nc3cc(C)c(NC(C)=O)cc3n2)cc1	8.1*	2.8	9.9	3.2	4.6	8.9*
O=C(Oc1c(CN2CCOCC2)cc(Cl)c2cccnc12)c1ccccc1	35.0*	8.4	0.9	4.9	10.7*	-1.6
C[C@H]1CN(c2ccc(N3CCNC[C@@H]3C)cc2C#N)CCN1Cc1ccccc1	10.7*	.	0.5	.	-2.0	-0.1
Nc1nc(=O)c2ccccc2s1	5.4	-2.8	0.2	0.4	.	.
O=C(NNC(=O)c1cc(-c2ccc(Cl)c(Cl)c2)nc2ccccc12)Nc1ccccc1	1.1	33.4	0.4	-0.5	.	.
Cc1cc(C(=O)NCc2ccccc2Br)no1	9.4*	-3.7	-0.6	0.7	1.1	1.3
CCOc1ccc(NC(=O)c2cnsn2)cc1	8.1*	-6.6	0.0	-0.1	14.3*	5.0
CCOC(=O)C1=C(COC(=O)CSc2ccc(C)cc2C)NC(=O)NC1C (centres undefined)	-1.4	-2.4	0.5	2.6	.	.
Clc1cccc(CSc2ncnc3c2ncn3C2CCCCO2)c1 (centres undefined)	0.0	7.0	0.3	3.7	.	.
CN1CCCC1CCNc1ccc2sc3ccccc3c(=O)c2c1 (centres undefined)	10.8*	-13.0	-0.3	6.8	14.3*	7.5*
Cc1ccc(C(=O)Nc2cc(Cl)ccc2OC(=O)c2ccc(C)cc2)cc1	8.0*	.	0.0	.	7.3	10.3*
COc1ccc(-n2c(CN3CCC(C(N)=O)CC3)nc3ccc([N+](=O)[O-])cc3c2=O)c(OC)c1	8.0*	-0.8	-0.5	2.3	0.9	1.1

Source: PubChem
